# According to the supplement of paper PMC8728848:
# The sample as a whole holds a higher share of the strongest signals than the screen did.
# B1: Galatrox (Botrops atrox), P0DM53 (protein)
# chain: NNCPQDWLPMNGLCYKIFDELKAWKDAEMFCRKYKPGCHLASIILYGESPEWAEGHSEVWLGLWDKKKDFSWEWTDR
# B2: Epa9 (Candida glabrata), CAGL0A01386g (protein)
# chain: MGSSHHHHHHSSGLVPRGSHMDITPFAHYPRPEGCSSPPNAVSVGLHMDLYNYPYLYVKNPRTGFTNDTDSDADGETDGDSAGGIEGRAGQCWNPEYQDPNFPRYGYKKYGSFGSSDHVNGKISWDHNEFKEGCKPIMARLPTAYNYPAKITFSNFTMVLSGYFKPKSTGLYKFEIHADDFILFNFGSKNAFECCNREESIDNFGPYVAYAMWPNEADQELEVYLFEDSYYPIRLFYNNRDYHSKFMVGFYPPNTEEITYDFDGYLYMLDDTGNECKDSIRYKTVCDD
# Columns and labels:
# Assay in all cases: glycan array binding signal (z-score within array); higher = stronger binding
# Settings in all cases: glycan notation: IUPAC condensed, linker removed
# [1] = target: Fuc(a1-2)Gal(b1-3)GlcNAc(b1-3)[Fuc(a1-3)[Gal(b1-4)]GlcNAc(b1-6)]Gal(b1-4)Glc
# How it was run: (§1)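 Glycan array data were curated from 3228 arrays in the Consortium for Functional Glycomics database and kept only where the protein sequence was available. Glycan names were converted to IUPAC-condensed notation, and columns mapping to the same glycan were averaged. The binding signal is a within-array Z-score, averaged across arrays of the same protein sequence at different concentrations or buffers and across linkers. Negative Z-scores can be read as non-binding.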
# [2] = target: Fuc(a1-2)Gal(b1-4)GlcNAc(b1-3)GalNAc
# How it was run: as §1
# [3] = target: Fuc(a1-2)Gal(b1-4)[Fuc(a1-3)]GlcNAc
# How it was run: as §1
# [4] = target: Fuc(a1-2)Gal(b1-4)[Fuc(a1-3)]GlcNAc(b1-2)Man(a1-3)[Fuc(a1-2)Gal(b1-4)[Fuc(a1-3)]GlcNAc(b1-2)Man(a1-6)]Man(b1-4)GlcNAc(b1-4)GlcNAc
# How it was run: as §1
# [5] = target: Fuc(a1-2)[GalNAc(a1-3)]Gal
# How it was run: as §1
# Gal(a1-3)Gal(b1-4)GlcNAc = target: Gal(a1-3)Gal(b1-4)GlcNAc
# How it was run: as §1
# Gal(a1-6)Glc = target: Gal(a1-6)Glc
# How it was run: as §1
# Gal(b1-3)Gal(b1-4)GlcNAc = target: Gal(b1-3)Gal(b1-4)GlcNAc
# How it was run: as §1
# [6] = target: Gal(b1-3)GlcNAc(b1-3)Gal(b1-4)Glc
# How it was run: as §1
# [7] = target: Gal(b1-3)[Fuc(a1-4)]GlcNAc(b1-2)Man(a1-3)[Gal(b1-3)[Fuc(a1-4)]GlcNAc(b1-2)Man(a1-6)]Man(b1-4)GlcNAc(b1-4)[Fuc(a1-6)]GlcNAc
# How it was run: as §1
# [8] = target: Gal(b1-3)[GlcNAc(b1-6)]GalNAc
# How it was run: as §1
# [9] = target: Gal(b1-4)GlcNAc(a1-6)Gal(b1-4)GlcNAc
# How it was run: as §1
# [10] = target: Gal(b1-4)GlcNAc(b1-2)Man(a1-3)[Gal(b1-4)GlcNAc(b1-2)Man(a1-6)]Man(b1-4)GlcNAc(b1-4)GlcNAc
# How it was run: as §1
# [11] = target: Gal(b1-4)GlcNAc(b1-2)Man(a1-3)[Man(a1-6)]Man(b1-4)GlcNAc(b1-4)GlcNAc
# How it was run: as §1
# [12] = target: Gal(b1-4)GlcNAc(b1-2)Man(a1-6)[Man(a1-3)]Man(b1-4)GlcNAc(b1-4)GlcNAc
# How it was run: as §1
# [13] = target: Gal(b1-4)GlcNAc(b1-2)[Gal(b1-4)GlcNAc(b1-4)]Man(a1-3)[Gal(b1-4)GlcNAc(b1-2)Man(a1-6)]Man(b1-4)GlcNAc(b1-4)GlcNAc
# How it was run: as §1
# [14] = target: Gal(b1-4)GlcNAc(b1-3)Gal(b1-4)GlcNAc
# How it was run: as §1
# [15] = target: Gal(b1-4)GlcNAc(b1-3)Gal(b1-4)GlcNAc(b1-3)Gal(b1-4)GlcNAc
# How it was run: as §1
# [16] = target: Gal(b1-4)GlcNAc(b1-3)Gal(b1-4)[Fuc(a1-3)]GlcNAc(b1-3)Gal(b1-4)[Fuc(a1-3)]GlcNAc
# How it was run: as §1
# [17] = target: Gal(b1-4)GlcNAc(b1-3)[Gal(b1-4)GlcNAc(b1-6)]Gal(b1-4)GlcNAc
# How it was run: as §1
# [18] = target: Gal(b1-4)GlcNAc(b1-6)GalNAc
# How it was run: as §1
# Gal3S(b1-3)GlcNAc = target: Gal3S(b1-3)GlcNAc
# How it was run: as §1
# Kdn(a2-6)Gal(b1-4)GlcNAc = target: Kdn(a2-6)Gal(b1-4)GlcNAc
# How it was run: as §1
# [19] = target: Man(a1-2)Man(a1-3)[Man(a1-2)Man(a1-6)]Man
# How it was run: as §1
# [20] = target: Man(a1-2)Man(a1-3)[Man(a1-2)Man(a1-6)]Man(a1-6)[Man(a1-2)Man(a1-2)Man(a1-3)]Man
# How it was run: as §1
# [21] = target: Neu5Ac(a2-3)Gal(b1-3)GlcNAc6S
# How it was run: as §1
# [22] = target: Neu5Ac(a2-3)Gal(b1-4)[Fuc(a1-3)]GlcNAc(b1-3)Gal(b1-4)GlcNAc
# How it was run: as §1
# [23] = target: Neu5Ac(a2-3)Gal(b1-4)[Fuc(a1-3)]GlcNAc6S
# How it was run: as §1
# Neu5Ac(a2-3)GalNAc = target: Neu5Ac(a2-3)GalNAc
# How it was run: as §1
# [24] = target: Neu5Gc(a2-3)Gal(b1-3)GlcNAc
# How it was run: as §1
# GalNAc3S(b1-4)GlcNAc3S = target: GalNAc3S(b1-4)GlcNAc3S
# How it was run: as §1
# GlcA(b1-6)Gal = target: GlcA(b1-6)Gal
# How it was run: as §1
# [25] = target: GlcNAc(a1-4)Gal(b1-4)GlcNAc(b1-3)Gal(b1-4)GlcNAc(b1-3)Gal(b1-4)GlcNAc
# How it was run: as §1
# [26] = target: GlcNAc(b1-6)Gal(b1-4)GlcNAc
# How it was run: as §1
# GlcNAc(b1-6)GalNAc = target: GlcNAc(b1-6)GalNAc
# How it was run: as §1
# Kdn(a2-3)Gal(b1-3)GlcNAc = target: Kdn(a2-3)Gal(b1-3)GlcNAc
# How it was run: as §1
# Kdn(a2-3)Gal(b1-4)GlcNAc = target: Kdn(a2-3)Gal(b1-4)GlcNAc
# How it was run: as §1
# [27] = target: Neu5Ac(a2-3)Gal(b1-4)GlcNAc(b1-3)Gal(b1-4)GlcNAc(b1-3)GalNAc
# How it was run: as §1
# [28] = target: Neu5Ac(a2-3)Gal(b1-4)[Fuc(a1-3)]GlcNAc(b1-3)Gal
# How it was run: as §1
# [29] = target: Neu5Ac(a2-3)Gal(b1-4)[Fuc(a1-3)]GlcNAc(b1-6)[Gal(b1-3)]GalNAc
# How it was run: as §1
# [30] = target: Neu5Ac(a2-3)[GalNAc(b1-4)]Gal(b1-4)Glc
# How it was run: as §1
# [31] = target: Neu5Ac(a2-6)Gal(b1-3)GlcNAc(b1-3)[Gal(b1-4)GlcNAc(b1-6)]Gal(b1-4)Glc
# How it was run: as §1
# [32] = target: Neu5Ac(a2-6)Gal(b1-4)GlcNAc(b1-2)Man(a1-3)[Man(a1-6)]Man(b1-4)GlcNAc(b1-4)GlcNAc
# How it was run: as §1
# [33] = target: Neu5Ac(a2-6)Gal(b1-4)GlcNAc(b1-3)[Neu5Ac(a2-6)Gal(b1-4)GlcNAc(b1-6)]GalNAc
# How it was run: as §1
# [34] = target: Neu5Ac(a2-6)Gal(b1-4)GlcNAc(b1-6)[Gal(b1-3)GlcNAc(b1-3)]Gal(b1-4)Glc
# How it was run: as §1
# [35] = target: Neu5Ac(a2-6)GalNAc(b1-4)GlcNAc
# How it was run: as §1
# Neu5Gc(a2-6)GalNAc = target: Neu5Gc(a2-6)GalNAc
# How it was run: as §1
binder,measurement,setting,value
B1,glycan array binding signal (z-score),[1],-0.364
same,glycan array binding signal (z-score),[2],-0.36
same,glycan array binding signal (z-score),[3],-0.364
same,glycan array binding signal (z-score),[4],0.123
same,glycan array binding signal (z-score),[5],-0.357
same,glycan array binding signal (z-score),Gal(a1-3)Gal(b1-4)GlcNAc,-0.137
same,glycan array binding signal (z-score),Gal(a1-6)Glc,-0.37
same,glycan array binding signal (z-score),Gal(b1-3)Gal(b1-4)GlcNAc,3.61
same,glycan array binding signal (z-score),[6],0.413
same,glycan array binding signal (z-score),[7],-0.333
same,glycan array binding signal (z-score),[8],-0.192
same,glycan array binding signal (z-score),[9],3.28
same,glycan array binding signal (z-score),[10],1.27
same,glycan array binding signal (z-score),[11],0.001
same,glycan array binding signal (z-score),[12],1.15
same,glycan array binding signal (z-score),[13],3.31
same,glycan array binding signal (z-score),[14],3.16
same,glycan array binding signal (z-score),[15],3.28
same,glycan array binding signal (z-score),[16],3.31
same,glycan array binding signal (z-score),[17],4.18
same,glycan array binding signal (z-score),[18],2.44
same,glycan array binding signal (z-score),Gal3S(b1-3)GlcNAc,-0.363
same,glycan array binding signal (z-score),Kdn(a2-6)Gal(b1-4)GlcNAc,0.063
same,glycan array binding signal (z-score),[19],-0.378
same,glycan array binding signal (z-score),[20],-0.369
same,glycan array binding signal (z-score),[21],-0.36
same,glycan array binding signal (z-score),[22],2.3
same,glycan array binding signal (z-score),[23],-0.373
same,glycan array binding signal (z-score),Neu5Ac(a2-3)GalNAc,-0.364
same,glycan array binding signal (z-score),[24],-0.368
B2,glycan array binding signal (z-score),GalNAc3S(b1-4)GlcNAc3S,-0.441
same,glycan array binding signal (z-score),GlcA(b1-6)Gal,-0.198
same,glycan array binding signal (z-score),[25],-0.462
same,glycan array binding signal (z-score),[26],0.361
same,glycan array binding signal (z-score),GlcNAc(b1-6)GalNAc,-0.467
same,glycan array binding signal (z-score),Kdn(a2-3)Gal(b1-3)GlcNAc,-0.454
same,glycan array binding signal (z-score),Kdn(a2-3)Gal(b1-4)GlcNAc,-0.394
same,glycan array binding signal (z-score),[19],-0.635
same,glycan array binding signal (z-score),[27],-0.387
same,glycan array binding signal (z-score),[28],-0.474
same,glycan array binding signal (z-score),[22],-0.253
same,glycan array binding signal (z-score),[29],-0.217
same,glycan array binding signal (z-score),[30],-0.447
same,glycan array binding signal (z-score),[31],0.392
same,glycan array binding signal (z-score),[32],-0.06
same,glycan array binding signal (z-score),[33],-0.357
same,glycan array binding signal (z-score),[34],-0.304
same,glycan array binding signal (z-score),[35],-0.519
same,glycan array binding signal (z-score),Neu5Gc(a2-6)GalNAc,-0.467
